Several values for one entry are separate records, joined by “and”; a condition that tells them apart may be missing. Equal values may be shown once. Activity calls are given as the source filed them. Unless noted, how the calls were made is not given here.
Key:
[1] = circadian clock period modulators, cell-based, LOPAC library, luminescence reporter (AID 2774); settings: circadian reporter cells, at 7 µM, actives lie on both sides;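 further: values are relative to mean of DMSO wells on each plate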
[2] = hESC survival regulators, cell-based (AID 493140); settings: human embryonic stem cell survival screen; stronger effect = higher value;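 further: cells exposed to compounds for four days before counting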
[3] = liver-stage malaria parasite growth inhibition, primary screen, cell-based, HepG2, luciferase luminescence, HepG2 viability (AID 624349; in the data active means parasite load remaining mostly below about 12%, no sharp cut-off; inactive means mostly above about 10%;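 further: 100% = mean of DMSO negative control wells on the same plate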); settings: P. berghei liver stage in HepG2, luciferase luminescence, concentration not given here; parasite load remaining: stronger effect = lower value; viability: measured here: HepG2 viability without parasites
[4] = system: Aerobactin synthetase IucA (Klebsiella pneumoniae); experiment: IucA aerobactin synthetase inhibitors, biochemical, Tocris library, absorbance (AID 1345561); settings: purified IucA enzyme assay, absorbance (OD) read-out; stronger effect = lower value;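 tested at 8 µM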;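 further: 100% = enzyme without compound and 0% = no enzyme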
[5] = sensitizers of A549 cells to miR-34 induction, primary screen, imaging, A549 dox-inducible miR-34, nuclei and caspase counts (AID 1347080;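 active means compounds whose cell count with miR-34 switched on is under 0.7 times the count with it off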); settings: A549 miR-34 inducible, Hoechst nuclei count, 48 h
[6] = survival rescue of mitochondrial mutant cells in low glucose, primary screen, MELAS cybrids, Rieske KO mouse fibroblasts, CellTiter-Glo (AID 1508586;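 active means mean z-score across replicates of 1.96 or higher in either the MELAS or the Rieske mutant cell line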;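 further: z relative to plate mean and SD of compound and empty wells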)
[7] = viability rescue of complex I mutant cybrids, primary screen, cell-based, galactose medium, ATP luminescence (AID 1645843;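 active means z-score of at least 1.8 in each of two replicates, scored against plate mean and spread of sample wells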;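 further: positive z means more ATP and so rescue of galactose-driven cybrid death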); settings: complex I mutant cybrid cells, 72 h, stronger effect = higher value
[8] = system: Hepatitis C virus NS3 helicase; experiment: HCV NS3 helicase inhibitors, primary screen, biochemical, fluorescence polarization, LOPAC1280 library (AID 687035; in the data active means inhibition above about 37%); settings: Purified HCV NS3 helicase, Cy5-dT15 ssDNA binding fluorescence polarization; stronger effect = higher value; concentration not given here
[9] = Cy5 fluorescence quenching or enhancement artefacts, artefact control for HCV NS3 helicase inhibitor project, biochemical, LOPAC1280 (AID 687037); settings: Cy5-DNA-NS3h complex fluorescence interference counterscreen
[10] = phospholipid biosynthesis inhibitors in animal cells, primary screen, cell-based, LOPAC library, screen 4 (AID 1347384); settings: phospholipid biosynthesis inhibition screen, at 10 µM
[11] = inhibitors of Cryptococcus chitosan production, flow cytometry, Cibacron Brilliant Red staining (AID 1347148); settings: Cryptococcus neoformans chitosan, stronger effect = lower value; at 10 µM unless noted;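 further: compound exposure lasted three days at 37 degrees C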
[12] = stronger effect = lower value, cell number ratio, induced over uninduced
[13] = measured here: relative caspase fold change +Dox/-Dox
[14] = measured here: total cells with miR-34 induction, stronger effect = lower value
[15] = measured here: total cells without miR-34 induction
[16] = MELAS cybrid survival, CellTiter-Glo 48 h, stronger effect = higher value
[17] = Rieske KO mouse fibroblast survival, CellTiter-Glo 72 h

| SMILES | period change [1] | survival [2] | parasite load remaining [3] | viability [3] | remaining activity [4] | fold change [5, 12] | fold change [5, 13] | cell count [5, 14] | cell count [5, 15] | z-score [6, 16] | z-score [6, 17] | z-score [7] | inhibition [8] | fluorescence ratio (interference) [9] | outcome [10] | fold fluorescence [11] |
| --- | --- | --- | --- | --- | --- | --- | --- | --- | --- | --- | --- | --- | --- | --- | --- | --- |
| O=C(NCCNCC(O)COc1ccc(O)cc1)N1CCOCC1 (centres undefined) | -0.145 h (inactive) | 3.92 (inactive) | 67.2% (inactive) and 53.1% (inactive) | 92.7% and 101% | 86.3% (inactive) | 0.933 (inactive) and 0.982 (inactive) and 0.986 (inactive) | 1.12 and 0.678 and 0.984 | 9570 and 9500 and 10300 | 10300 and 9670 and 10400 | 0.558 (inactive) and 0.821 (inactive) | -0.323 and 0.721 | 1.45 (inactive) and 0.315 (inactive) |  |  |  |  |
| CC(C)(C)c1ccc(/C=C/C(=O)Nc2ccc3c(c2)OCCO3)cc1 |  |  |  |  | 109% (inactive) | 1.15 (inactive) and 1.27 (inactive) | 0.847 and 0.54 | 4930 and 3950 | 4270 and 3100 |  |  | -1.38 (inactive) and -0.7 (inactive) | -1% (inactive) | 1 (inactive) | inactive |  |
| O=C(Nc1ccccc1)c1cc([N+](=O)[O-])ccc1Cl | -0.23 h (inactive) |  |  |  | 120% (inactive) |  |  |  |  | -0.372 (inactive) | 0.0531 | -0.715 (inactive) and -0.72 (inactive) | -5% (inactive) | 1 (inactive) | inactive | 3.58 [at 180.7 µM] (inactive) |
| Oc1cc2c(c(Cl)c1O)CCNCC2c1ccccc1 (centres undefined) | 0.11 h (inactive) |  |  |  | 120% (inactive) | 1.3 (inactive) and 0.885 (inactive) | 0.646 and 0.88 | 5030 and 5850 | 3880 and 6610 |  |  | 0.1 (inactive) and -0.405 (inactive) |  | 0.6 (active) | inactive |  |
| CCCCCCC(=O)OC1CC(C)(C)NC(C)(C)C1 |  |  |  |  | 97.8% (inactive) | 0.999 (inactive) and 0.934 (inactive) | 0.562 and 1.2 | 9880 and 8660 | 9890 and 9270 |  |  | 0.56 (inactive) and 0.015 (inactive) | -4% (inactive) | 0.9 (inactive) | inactive |  |
| c1ccc2nc(C3=NCCN3)ccc2c1 | 0.1 h (inactive) |  |  |  | 101% (inactive) | 1.03 (inactive) and 0.931 (inactive) | 1.73 and 0.739 | 9970 and 8800 | 9720 and 9460 |  |  | 0.695 (inactive) and 0.09 (inactive) | 0% (inactive) | 1 (inactive) | inactive |  |
| Cn1cnc2c(NCc3ccccc3)nc(NCCO)nc21 | 0.235 h (inactive) | 92.8 (inactive) |  |  | 120% (inactive) |  |  |  |  |  |  | 0.355 (inactive) and 0.005 (inactive) | -2% (inactive) | 0.9 (inactive) | inactive | 4.59 [at 167.6 µM] (inactive) |
| Cc1ccc([N+](=O)[O-])cc1S(=O)(=O)N(C)C |  |  |  |  | 93.4% (inactive) | 0.957 (inactive) and 0.856 (inactive) | 1.62 and 1.47 | 9070 and 7620 | 9480 and 8900 |  |  | 0.32 (inactive) and -0.31 (inactive) | 0% (inactive) | 1 (inactive) | inactive |  |
| c1ccc(C(NCc2cccnc2)(c2ccccc2)c2ccccc2)cc1 |  |  |  |  | 95% (inactive) | 1.09 (inactive) and 0.901 (inactive) | 1.48 and 1.53 | 7080 and 6130 | 6480 and 6800 |  |  | -1.03 (inactive) and -0.695 (inactive) | 0% (inactive) | 1 (inactive) | inactive |  |
| CC(C)[C@@H]1CC[C@@H](C)C[C@@H]1P(=O)(c1ccccc1)c1ccccc1 |  |  |  |  | 100% (inactive) | 0.961 (inactive) and 0.925 (inactive) | 0.895 and 1.06 | 8530 and 7980 | 8880 and 8620 |  |  | 0.1 (inactive) and -0.24 (inactive) | 2% (inactive) | 1 (inactive) | inactive |  |
| Oc1cc2c(cc1O)CN(C(=S)NCCc1ccc(Cl)cc1)CCC2 | 0.035 h (inactive) |  |  |  | 72.4% (inactive) |  |  |  |  |  |  | -0.99 (inactive) and -1.23 (inactive) | 0% (inactive) | 1 (inactive) | inactive | 5.63 [at 132.7 µM] (inactive) |
| Cc1ccc(O)c(N=Nc2ccccc2)n1 | -0.01 h (inactive) |  |  |  | 110% (inactive) | 0.956 (inactive) and 0.932 (inactive) | 0.751 and 0.659 | 10100 and 8850 | 10500 and 9490 |  |  | 1.16 (inactive) and 0.96 (inactive) | 1% (inactive) | 0.9 (inactive) | inactive |  |
| Cc1ccc(C(=O)Cn2c3c(sc2=N)CCCC3)cc1 |  |  |  |  | 107% (inactive) |  |  |  |  | 1.05 (inactive) | -0.573 | -0.225 (inactive) |  |  |  | 5.78 [at 174.6 µM] (inactive) |
| CCc1ccc2c(-c3cccc(Cl)c3)nc(=O)n(CC)c2n1 |  |  |  |  | 124% (inactive) | 1.11 (inactive) and 0.913 (inactive) | 1.55 and 0.664 | 9380 and 8340 | 8460 and 9140 |  |  | 1.02 (inactive) and -0.175 (inactive) | -2% (inactive) | 1 (inactive) | inactive |  |

From PubChem BioAssay
